IP6K1 inhibitor – blocks human inositol hexakisphosphate kinase 1; Q92551; IP6K1 kinase, ADP-Glo luminescence, 2 h; active compounds read low; activity change, % (series mostly up to about 58 µM); actives 0.81% (n = 140,000); AID 1645851; in the data active means activity change below about -25%
Target sequence (Q92551 whole entry, looked up): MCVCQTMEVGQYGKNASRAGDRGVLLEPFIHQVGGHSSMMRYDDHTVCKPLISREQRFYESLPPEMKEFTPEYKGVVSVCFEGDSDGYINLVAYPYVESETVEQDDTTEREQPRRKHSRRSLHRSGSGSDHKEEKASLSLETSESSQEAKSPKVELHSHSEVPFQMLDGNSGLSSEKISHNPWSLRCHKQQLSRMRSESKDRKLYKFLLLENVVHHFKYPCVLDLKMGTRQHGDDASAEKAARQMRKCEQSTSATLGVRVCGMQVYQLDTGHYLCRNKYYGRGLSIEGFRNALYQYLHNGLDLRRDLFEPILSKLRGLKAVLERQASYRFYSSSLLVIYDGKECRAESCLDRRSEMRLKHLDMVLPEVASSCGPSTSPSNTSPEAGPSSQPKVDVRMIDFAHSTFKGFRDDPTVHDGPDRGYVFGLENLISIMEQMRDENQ
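ADP-Glo luminescence measures ADP made by human IP6K1 during a 2 h RT reaction with ATP/IP6 (mix at 1.3 mM/130 uM); top library doses 57.5 and 19.1 uM final.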
SNCA expr inhib – reduces expression of the alpha-synuclein gene. HEK-293 SNCA-luciferase knock-in, luminescence, 24 h. Potency, µM (top dose mostly 57.2 µM), actives largely listed as inhibitors. actives 0.17% (n = 140,000); further: nearly all actives have a fitted effect of over 45% in size
HEK293 viab – cell viability loss counter-screen. actives 0.12% (n = 150,000). Potency, µM (highest dose often 57.1 µM), most hits filed as cytotoxic. HEK-293-SNCA-luc viability, GF-AFC fluorescence, 24 h; further: nearly all actives have a fitted effect of over 30% in size
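Cytotoxicity counterscreen: after 24 h compound treatment of genome-edited SNCA-luciferase HEK-293 cells, live-cell protease substrate GF-AFC read by fluorescence after 30 min; activity scaled between DMSO (0%) and medium-only (-100%), curves Hill-fitted.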
KDM5B inh – inhibitors of human KDM5B histone demethylase. actives 2.6% (n = 220,000). Potency, µM (top dose mostly 57.7 µM), actives largely listed as inhibitors. KDM5B demethylase, FDH-coupled NADH fluorescence (FDH is formaldehyde dehydrogenase). Q9UGL1; further: nearly all actives have a fitted effect of over 70% in size
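Coupled FDH/NAD⁺ fluorescence readout. KDM5BΔAP 200 nM final; compound titration, 10 min RT preincubation; substrate mix 12.5 µM H3K4me3, 25 µM 2-OG, 50 µM Fe(II), 100 µM ascorbate, 0.25 mM NAD⁺, 0.25 U/mL FDH; ΔRFU over 30 min.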
Of the large screens only hits and unclear results are named; the others gave an inactive call. Sampled rows, rich in hits. Any-hit rate of the full collection: about 3%. Unless noted, the call rests on the fitted dose curve; in most records, active means well fitted curve in the direction sought with a large enough effect; inconclusive means small, poorly fitted or top-dose-only effect, or another doubt; inactive means no such curve, though single readings can be large; an effect the other way counts as inactive or inconclusive.

CC(C)C[C@H](CO)NC(=O)C[C@@H]1c2nc(-c3cccnc3)sc2C[C@@H]2[C@](C)(CO)[C@H](O)CC[C@]21C	KDM5B inh 32µM
Cc1cc(-c2nc3ccncc3[nH]2)c(C)[nH]1	KDM5B inh 32µM
COC(=O)CNC(=O)c1cc(-c2cccnc2)c2nncn2n1	KDM5B inh 100µM
Oc1ccc(C2(c3ccc(Br)cc3)CCCCC2)cc1	none (no result: IP6K1 inhibitor, SNCA expr inhib, HEK293 viab)
O=C(NCc1ccc(F)cc1)c1nc(-c2cccnc2)c2cnccn12	none
Cc1cn2nc(C(=O)N3CCCCC3)cc2c(N(C)Cc2ccccc2)n1	KDM5B inh 32µM
C=CCOc1ccc(C(=O)Nc2ccccc2C(C)C)cc1	none (no result: IP6K1 inhibitor, SNCA expr inhib, HEK293 viab)
COc1ccc(CN2CCC[C@H]2c2nc(-c3ccnc(N4CCOCC4)c3)no2)cc1	KDM5B inh 32µM
Cc1nn(-c2ccccc2)c2c1C(C(C)C)N(C1CCN(C(=O)C3CCCC3)C1)C2=O (stereo not given)	none (no result: SNCA expr inhib, HEK293 viab, KDM5B inh)
CCN1CCN(C(=O)c2ccc(-c3nnc4ccc(NC(=O)C5CCC5)cn34)cc2)CC1	KDM5B inh 20µM
COc1ccc(-c2nc(C3CC(=O)N(c4ccc(C)cc4)C3)no2)c(OC)c1 (stereo not given)	SNCA expr inhib inconclusive, KDM5B inh 25µM
c1cc(OCc2nnc(-c3cccs3)o2)cc(-n2cnnn2)c1	none (no result: IP6K1 inhibitor, SNCA expr inhib, HEK293 viab)
Cc1ccc(S(=O)(=O)N2CCCCC2)cc1NC(=O)CSc1nnc2ccccn12	none (no result: IP6K1 inhibitor, SNCA expr inhib, HEK293 viab)
CC1Cc2cc(C(=O)Nc3cccc(-c4nnc5n4CCCCC5)c3)ccc2N1S(C)(=O)=O (stereo not given)	none (no result: IP6K1 inhibitor, SNCA expr inhib, HEK293 viab)
Cc1cc(C)c(CNC(=O)c2cc(-c3ccccc3O)cc3c2OCCN3C)c(=O)[nH]1	KDM5B inh 35µM
Cc1cn2nc(C(=O)Nc3cccc(F)c3C)cc2c(N(C)Cc2ccccc2)n1	KDM5B inh 28µM
COc1ccc(CNC(=O)C2CCN(c3nccc(Nc4ccc(OC)cc4)n3)CC2)cc1	none (no result: KDM5B inh)
COc1cc(NS(=O)(=O)c2cccc(Cl)c2Cl)c(C(=O)O)cc1OC	none (no result: IP6K1 inhibitor, SNCA expr inhib, HEK293 viab)
COc1ccc(NC(=O)C2(C)CN(C)Cc3ccc(NCc4ccccc4)nc32)cn1 (stereo not given)	SNCA expr inhib inconclusive, HEK293 viab inconclusive, KDM5B inh 32µM
Cc1noc(C)c1-c1cc2c(cc(C)n2CCN(C)C)c(Nc2ccn(C)n2)n1	none
COc1ccc(-c2nc(CSC(C)C(=O)Nc3cc(C)ccc3C)co2)cc1 (stereo not given)	none (no result: IP6K1 inhibitor, SNCA expr inhib, HEK293 viab)
CNC(=O)c1ccc2nnc(-c3ccc(Cl)cc3)n2c1	none (no result: KDM5B inh)
COc1cccc(CN2CCNc3cnc(-c4ccccc4)cc3C2)c1	KDM5B inh 35µM
CCC(=O)N1CCc2c(sc3ncnc(N4CCN(C)CC4)c23)C1	KDM5B inh inconclusive
Cc1ccc(C#N)c(N2CC[C@@]3(O)CCN(S(=O)(=O)N(C)C)C[C@H]3C2)n1	KDM5B inh 28.2µM
CC(C)(C)c1nnc([C@H]2CCN(Cc3cnc4ccccc4c3)C2)o1	KDM5B inh 35.5µM
CN(C(=O)c1cc(-c2ccccc2C(F)(F)F)nc2c1cnn2C)c1ccccc1	none (no result: SNCA expr inhib, HEK293 viab, KDM5B inh)
O=C(NC1CCc2nnc(C3CC3)n2CC1)c1cccs1 (stereo not given)	none
COc1cccc(-c2ncc3c(n2)OCCN(Cc2ccc(F)cc2F)C3=O)c1F	KDM5B inh inconclusive
O=C1NCCCCCCN(C(=O)c2ccoc2)[C@H]2C[C@H](C(=O)N3CCN(c4ccccn4)CC3)C[C@@H]12	KDM5B inh 31.6µM
FC(F)(F)c1ccnc(N2CC[C@H](c3nnc(-c4ccncc4)o3)C2)n1	KDM5B inh inconclusive
CCn1nccc1C(=O)N1CCC2(CC1)CCC(O)(CN(C)C)CC2	KDM5B inh 20µM
CN(C)C(=O)N1CCCN(c2nc3ncccc3o2)CC1	KDM5B inh 28.2µM
CC(C)(C)COC(=O)N1C[C@@H](CO)[C@@H]2Oc3ccccc3[C@@H]21	none (no result: SNCA expr inhib, HEK293 viab, KDM5B inh)
COCCNC(=O)c1cc(C2CC2)nc2onc(C3CCNC3)c12 (stereo not given)	KDM5B inh 79µM
COC[C@@H]1CN(c2cnccn2)C[C@H]1C(=O)NCC1CC1	KDM5B inh 18µM
COc1ccc(OC)c(CN2CCCn3nc(C)c(-c4ccccc4OCc4ccccc4)c32)c1	SNCA expr inhib inconclusive, HEK293 viab 4µM, KDM5B inh 28µM
COCCNc1nc2c(S(=O)(=O)c3ccccc3)nnn2c2ccccc12	none
CC1(C(=O)NC2CCOCC2)CCCc2cnc(NCc3ccccc3)nc21 (stereo not given)	KDM5B inh 40µM
Cc1c(-c2ccccc2F)[nH]c2ccc(CNC(=O)CCn3cnnc3)cc12	KDM5B inh 31.6µM
Cc1cc(-c2nccc3c(=O)cc(N(C)c4ccccc4)oc23)ccn1	KDM5B inh inconclusive
COc1ccc(-c2coc3cc(OCC(=O)NCc4ccc(F)cc4)ccc3c2=O)cc1OC	none (no result: IP6K1 inhibitor, SNCA expr inhib, HEK293 viab)
CC(C)C(NC(=O)Cc1ccc2ccccc2c1)C(=O)O (stereo not given)	none (no result: IP6K1 inhibitor, SNCA expr inhib, HEK293 viab)
CCN(CC)c1cc(CCC(=O)NCCc2ccccn2)ccn1	KDM5B inh inconclusive
COc1cccc(-c2noc(-c3ccc(N4CCCC(CO)C4)nc3)n2)c1OC (stereo not given)	KDM5B inh 32µM
COc1ccc(C(=O)N[C@H]2COC[C@H]2Cc2cc(C)no2)c(F)c1F	KDM5B inh inconclusive
O=C1NC2(CCN(CC3CCCCC3)CC2)COc2ccccc21	KDM5B inh inconclusive
COCCN1Cc2ccc(NCc3ccccc3)nc2C(C)(C(=O)Nc2ccn(C)n2)C1 (stereo not given)	SNCA expr inhib inconclusive, KDM5B inh 35µM
O=C(NCc1ccc(F)cc1)c1ccc2nnc(-c3cc(C(F)(F)F)cc(C(F)(F)F)c3)n2c1	SNCA expr inhib inconclusive (no result: KDM5B inh)
O=C(Cc1cccnc1)N1CCc2c(nc3cc(-c4ccccc4)[nH]n3c2=O)C1	KDM5B inh 28.2µM
Cc1ccc2[nH]c(=O)c(CCC(=O)O)cc2c1	KDM5B inh inconclusive
COc1cccc(NC(=O)C2(C)CN(C)Cc3ccc(NCc4ccccc4)nc32)c1 (stereo not given)	KDM5B inh inconclusive
O=C(CN1C(=O)CNC1=O)N[C@H](c1ccc2c(c1)CCO2)C1CC(O)C1 (stereo not given in full)	none
COc1ccc(NC(=O)N2C[C@@H]3C[C@H](C2)c2ccc(NC(=O)Nc4cccc(C#N)c4)c(=O)n2C3)cc1	SNCA expr inhib inconclusive, KDM5B inh 28.2µM
CC(C(=O)c1ccccc1)C1(O)C(=O)Nc2ccc(Br)cc21 (stereo not given)	none (no result: IP6K1 inhibitor, SNCA expr inhib, HEK293 viab)
CCC(C)C(=O)N1CCC2(CC1)NCCc1c2[nH]c2ccc(OC)cc12 (stereo not given)	KDM5B inh 31.6µM
CC(C)C(NC(=O)c1ccc([N+](=O)[O-])cc1)C(C)C	none (no result: IP6K1 inhibitor, SNCA expr inhib, HEK293 viab)
O=C(NCc1cccnc1)c1nc(-c2ccc(Cl)nc2)c2ccccn12	KDM5B inh 89µM
